# Measured values published in PubChem BioAssay AID2540 (Sanford-Burnham Center for Chemical Genomics, 2010).
# Out of some 330,000 compounds screened, about 4,100 (1.2%) were called active. Cut-off read from the data, not from the text of the source: active = inhibition above about 50%; inactive = the rest. What follows is part of a selection rich in actives, with near analogues and random picks from the rest.
# Molecular target: Sentrin-specific protease 8 (Homo sapiens) (UniProt Q96LD8)
# Test: blockers of human SENP8 peptidase activity – biochemical, luminescence, primary screen (AID 2540)
# Details: purified SENP8, Z-RLRGG-aminoluciferin cleavage, at 10 µM, active compounds read high
# Chain of Sentrin-specific protease 8 (Homo sapiens) (Q96LD8 whole entry, looked up): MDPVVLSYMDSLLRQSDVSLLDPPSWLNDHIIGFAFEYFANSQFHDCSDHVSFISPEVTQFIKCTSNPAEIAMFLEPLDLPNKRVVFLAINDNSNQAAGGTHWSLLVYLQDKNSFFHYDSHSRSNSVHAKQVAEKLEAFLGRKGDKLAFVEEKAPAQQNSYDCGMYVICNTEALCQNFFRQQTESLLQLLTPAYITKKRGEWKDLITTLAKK
row,Structure (SMILES),inhibition
1,CN1C(C(=O)NCc2ccco2)CC2Cn3c(nc4ccccc43)C21 (stereo not drawn),-18.3% (inactive)
2,c1ccc(Nc2nc(-c3ccncc3)cs2)nc1,80.4% (active)
3,Clc1ccc(-n2nnnc2CN2CCCCC2)cc1Cl,-12% (inactive)
4,Cc1ccc2nc(/C(C#N)=C\c3ccc(OC(=O)c4cccs4)cc3)[nH]c2c1,3.01% (inactive)
5,O=C(COC(=O)/C=C/c1cn(-c2ccccc2)nc1-c1cccnc1)Nc1ccc(Cl)cc1Cl,-4.08% (inactive)
6,Cc1ccc(C(=O)NNC(=O)c2ccc3c(c2)OCCO3)cc1,5.52% (inactive)
7,c1ccc2[nH]c(-c3nc4ccccc4[nH]3)nc2c1,92.4% (active)
8,O=C(Nc1ccc(Cl)cn1)c1cnn2cccnc12,-0.161% (inactive)
9,Cc1c(O)c(C)c2c(c1O)C(=O)C[C@@H](c1ccccc1)O2,6.05% (inactive)
10,CCC1(CC)NC(=O)N(Cc2nc3ccccc3s2)C1=O,-5% (inactive)
11,CCCCn1c(N)c(N(CC(C)C)C(=O)C2CSC3(C)CCC(=O)N23)c(=O)[nH]c1=O (stereo not drawn),-4.36% (inactive)
12,COc1ccc(C(=O)NC(=S)Nc2ccc(Cl)cn2)cc1OC,-13.1% (inactive)
13,Cc1ccc(O)c(NC(=S)NC(=O)COc2ccc(Br)cc2)c1,-5.01% (inactive)
14,Cc1ccc(C(=O)NNC2=Nc3cc([N+](=O)[O-])ccc3OC2)cc1,-6.4% (inactive)
15,CN=C(NC#N)NCCSCc1nc[nH]c1C,-4.47% (inactive)
16,O=[N+]([O-])c1cc(S(=O)(=O)NCCc2ccccn2)ccc1Cl,-1.07% (inactive)
17,CC1(C)CC(=O)C(C2c3ccccc3S(=O)(=O)c3ccccc32)C(=O)C1,-0.512% (inactive)
18,O=C(NCC1CCCO1)c1cc2c(s1)CCCC2 (stereo not drawn),0.761% (inactive)
19,Cc1ccccc1SCC(=O)OCC(=O)N1CC(=O)Nc2ccccc21,4.24% (inactive)
20,Brc1ccc2nc(N3CCCC3)sc2c1,85.2% (active)
21,O=C(c1ccc(S(=O)(=O)c2ccccc2)cc1)N1CCCCCC1,-5.04% (inactive)
22,O=C(Nc1ccc(N2CCOCC2)cc1)c1cccc(S(=O)(=O)N2CCOCC2)c1,-6.21% (inactive)
23,CSc1sc(C(=O)NC(=O)NCc2cccnc2)c(C)c1-c1ccon1,4.14% (inactive)
24,C=CCn1c(C)cc(C2=NNC(=NCC)SC2)c1C,91.5% (active)
25,O=C(CN(c1ccccc1)S(=O)(=O)c1ccc(Cl)cc1)Nc1ccccc1C(=O)N1CCCC1,2.45% (inactive)

row,Structure (SMILES),inhibition
1,Cc1[nH]n(C(N)=S)c(=O)c1N=Nc1ccc(Cl)cc1Cl,95.6% (active)
2,COc1cc(SC)ccc1C(=O)Nc1nc(C)cs1,97.6% (active)
3,COc1ccc(C2OCC3(CO2)SC(=O)NC3=O)cc1OC (stereo not drawn),-5.03% (inactive)
4,Cc1cc(OC(=O)c2ccc(OC(C)C)cc2)c([N+](=O)[O-])c(=O)[nH]1,1.33% (inactive)
5,O=C(Cn1c(=S)nc2ccccn21)N1CCc2ccccc2C1,0.682% (inactive)
6,Cc1ccc(S(=O)(=O)NCCNC(C)c2ccc(Br)cc2)cc1 (stereo not drawn),2.45% (inactive)
7,COc1ccc(/C=N/Nc2ccccc2C(=O)O)cc1,96.1% (active)
8,CC12CCC(=O)N1C(C(=O)Nc1ccc(F)c(F)c1F)CS2 (stereo not drawn),-5.83% (inactive)
9,Cc1cc(C)cc(-c2nnc(SCC(=O)NC3CC3)o2)c1,-2.18% (inactive)
10,O=C(/C=C/NCc1ccc(F)cc1)c1ccccc1,-2.04% (inactive)
11,CCC(=O)Nc1ccc2nn(-c3ccc(F)cc3)nc2c1,63.6% (active)
12,C/C(=N\NC(=O)CC(C)C)c1c(C(F)(F)F)[nH]n(-c2nc3ccccc3s2)c1=O,96.3% (active)
13,CCc1ccc(NC(=O)C(=O)NNC(=O)c2cccs2)cc1,69.7% (active)
14,CCOc1ccccc1NC(=O)Cn1nnc(C(=O)NCc2cccs2)c1N,19.3% (inactive)
15,CC(C)Oc1ccc(Oc2ccc(C(F)(F)F)cn2)cc1,-8.39% (inactive)
16,C=CCN(c1ccc(C(=O)Nc2cc(C)cc(C)c2)cc1)S(C)(=O)=O,3.93% (inactive)
17,Cc1cccc(NC(=O)c2cc(N3C(=O)CCC3=O)ccc2Cl)n1,-1.19% (inactive)
18,CCc1ccc(-c2cc(C(=O)NCc3ccco3)c3ccccc3n2)s1,-4.94% (inactive)
19,O=C(Nc1ncc([N+](=O)[O-])s1)C1COc2ccccc2O1 (stereo not drawn),95.6% (active)
20,Cc1ccccc1-n1nnc2c(=O)oc3ccccc3c21,-6.33% (inactive)
21,COc1ccc(/C=C2/SC(=O)N(CCCCCC(=O)Nc3ccccc3C(=O)O)C2=S)cc1,50.3% (active)
22,Cc1ccc(C(=O)N/C(=C/c2cccnc2)C(=O)O)cc1,-10.8% (inactive)
23,COCCN(CCOC)S(=O)(=O)NC[C@H]1O[C@@H](n2cnc3c(N)ncnc32)[C@H](O)[C@@H]1O,3.39% (inactive)
24,COc1cc(/C=N/Nc2nc3ccccc3s2)ccc1O,76% (active)
25,CC(C)CCN1CCN(C/C=C/c2ccco2)CC1CCO (stereo not drawn),4.76% (inactive)

row,Structure (SMILES),inhibition
1,Cc1ccc(NC(=O)CSc2nnc(CNC(=O)c3ccccc3F)o2)cc1,0.136% (inactive)
2,Cc1c(-c2ccccc2)n[nH]c1C(=O)N=Nc1c(O)[nH]c2ccccc12,21.6% (inactive)
3,CC(=O)Oc1ccc(-c2nc3c(C)cccc3c(=O)o2)cc1,-1.45% (inactive)
4,O=C(OC1CCOC1=O)c1cccc(S(=O)(=O)Nc2ccc(F)cc2)c1 (stereo not drawn),2.88% (inactive)
5,O=c1[nH]c(CN2CCOCC2)nc2scc(-c3ccccc3)c12,1.83% (inactive)
6,Fc1ccc(COc2ccc(-c3nnco3)cc2)cc1,52.5% (active)
7,COC(=O)c1ccc(NCC(=O)N2CCCCCC2)cc1,-5.06% (inactive)
8,CC1(C)CCSC(/C=C/c2ccccc2)=N1,-3.81% (inactive)
9,O=C(Cc1ccccc1)Nc1cccc(NC(=O)c2ccccc2)c1,-8.4% (inactive)
10,FC(F)(F)c1ccnc(Oc2ccc(C3=NCCS3)cc2)c1,67.8% (active)
11,CC(C)CC(=O)NC(=S)Nc1ccc(F)cc1F,3.9% (inactive)
12,COc1cc(OC)cc(-c2c(C#Cc3ccsc3)c3cc(-c4ccc(OC)cc4F)ccc3n2C)c1,-6.93% (inactive)
13,O=C(/C=C/c1ccc2c(c1)OCO2)NCc1ccc(F)cc1,-4.04% (inactive)
14,CCCCOc1ccc(-c2ncc(C(=O)OCC)c(N)n2)cc1,-12.4% (inactive)
15,CCOC(=O)CSc1nnc(-c2ccc([N+](=O)[O-])cc2)o1,1.65% (inactive)
16,O=C(O)Cc1ccc(NC(=O)Nc2cccc3ccccc23)cc1,-11% (inactive)
17,Cc1csc(NC(=O)c2ccc(C)s2)n1,-2.73% (inactive)
18,O=C(N/N=C/c1ccc(Cl)c(Cl)c1)c1ccc2nc[nH]c2c1,-2.15% (inactive)
19,O=C(/C=C/c1ccco1)NC(=S)Nc1ccccc1Br,-6.97% (inactive)
20,CCOCCc1nn2c(=O)cc(CSCC(=O)Nc3cccc(C)c3C)nc2s1,-0.564% (inactive)
21,Nc1ccc2nn(-c3ccc(Cl)cc3)nc2c1,86.7% (active)
22,Cc1cccc(NS(=O)(=O)c2cccc(C(=O)NNC(=O)c3ccccc3O)c2)c1,50.1% (active)
23,Cc1ccc(/C=N/NC(=S)Nc2cccc(S(=O)(=O)N(C)C)c2)o1,1.79% (inactive)
24,CCCc1ccc(OCCNC(=O)c2ccccc2Br)cc1,7.2% (inactive)
25,Cc1ccc(NC(=O)CSCC(=O)Nc2sccc2C#N)cc1,10.4% (inactive)

row,Structure (SMILES),inhibition
1,Cc1cnc(NC(=O)c2ccccn2)s1,66.9% (active)
2,Cc1ccc2nc(-c3ccc(Br)cc3)cn2c1,74.4% (active)
3,O=C(COC(=O)c1ncc(Cl)c(Cl)c1Cl)NC1CCS(=O)(=O)C1 (stereo not drawn),-7.58% (inactive)
4,CN(c1ccc2nc3ccccc3c(=O)n2n1)C1CCCCC1,92.6% (active)
5,CC(=O)N1CC2(C)CN(C(C)=O)CC(C)(C1)C2=O,1.73% (inactive)
6,CCCc1cc(=O)[nH]c(SCc2ccc(C#N)cc2)n1,0.541% (inactive)
7,CCOC(=O)c1cnc2sccn2c1=O,-2.74% (inactive)
8,CC(C)CC(=O)N/C(N)=N/c1nc2ccccc2s1,17% (inactive)
9,COc1ccc(/C=C2\SC(=O)N(CCC(=O)NC3CCS(=O)(=O)C3)C2=O)cc1 (stereo not drawn),2.13% (inactive)
10,COc1cc(NC(=S)NCCSc2ccc(C)cc2)cc(OC)c1,-1.13% (inactive)
11,O=c1[nH]n(-c2ccc([N+](=O)[O-])cc2)c(=O)c2ccccc12,-5.71% (inactive)
12,Cc1cc(N2CCOCC2)nc(-c2ccc(Br)cc2)n1,-13.3% (inactive)
13,CCOC(=O)/C(=C\c1ccc([N+](=O)[O-])cc1)C(=O)c1cc(C(C)=O)c(Nc2ccccc2)s1,6.19% (inactive)
14,CCOc1ccc(C(=O)Nc2cccc(SC)c2)cc1,82.4% (active)
15,C/C(=N\OCC(=O)Nc1ccc(Br)cc1)c1cccs1,-8.52% (inactive)
16,N#C/C=C1\Sc2ccccc2C(=O)N1CC(=O)N1CCN(S(=O)(=O)c2ccccc2)CC1,-2.48% (inactive)
17,CC(C)Sc1ncnc2c1cnn2-c1ccccc1,38.9% (inactive)
18,CC(NC(=O)Nc1cccc([N+](=O)[O-])c1)c1ccc2c(c1)OCO2 (stereo not drawn),-0.051% (inactive)
19,CCOc1ccc(C(=O)CCN2CCOCC2)cc1,-4.08% (inactive)
20,COc1ccc(N(Cc2ccc(N(C)C)cc2)C(=O)c2ccc(S(C)(=O)=O)cc2)cc1,7.56% (inactive)
21,Cc1nc(N2CCCCC2)sc1C=O,1.41% (inactive)
22,N#CC1=C(N)C(C#N)(C#N)[C@H](c2ccsc2)[C@H]2COCC=C12,-3.51% (inactive)
23,O=C(COC(=O)c1ccc(F)cc1)Nc1ccc2c(c1)OCO2,-15.4% (inactive)
